Results reported in PubChem BioAssay (EPA / NIEHS).
Inconclusive results are not listed. The source made the active and inactive calls. How the source made its calls: active means hit-call score of the fitted dose curve at least 0.9, where 1 is the maximum; inconclusive means response in the unintended direction; inactive means score below 0.9.

test: ATG_M_19_TRANS: Attagene TRANS-FACTORIAL HepG2 Assay for M19 Transcription Factor (Internal Marker) (AID 2282974); conditions: HepG2 Attagene TRANS-FACTORIAL M19 internal marker reporter
Procedure: ATG_TRANS is a cell-based, multiplexed-readout assay that uses HepG2, a human liver cell line, with measurements taken at 24 hours after chemical dosing in a 24-well plate.ATG_M_19_TRANS is one of 30 assay component(s) measured or calculated from the ATG_TRANS assay. It is designed to make measurements of mRNA induction, a form of inducible reporter, as detected with fluorescence intensity signals by Reverse transcription polymerase chain reaction (RT-PCR) and Capillary electrophoresis technology.Data from the assay component ATG_M_19_TRANS was analyzed into 1 assay endpoint. This assay endpoint, ATG_M_19_TRANS, was analyzed in the positive analysis fitting direction relative to DMSO as the negative control and baseline of activity. Using a type of inducible reporter, measures of mRNA for gain-of-signal activity can be used to understand the background control at the transcription factor-level as they relate to the gene . Furthermore, this assay endpoint can be referred to as a secondary readout, because this assay has produced multiple assay endpoints where this one serves a background control function. To generalize the intended target to other relatable targets, this assay endpoint is annotated to the background measurement intended target family, where the subfamily is internal marker.
Human liver HepG2 cells are transiently transfected with multiple reporter transcription units (MRTUs) in 6-well plates using FuGene 6 reagent (Roche; 3 ml FuGene/1 mg DNA). The MRTU constructs are regulated by a cis-regulating element (promoter). […] A major difference between the CIS and TRANS system is that in CIS activities of endogenous TFs are measured, whereas the TRANS assay evaluates changes in activities of exogenous, chimeric NR-Gal4 proteins. […] At the end of 24 hour incubation, total RNA was isolated using TriZol reagent (Invitrogen). The isolated RNA is then reverse-transcribed using oligo(dT) primer and Mo-MLV reverse transcriptase (Invitrogen) with DNAse I (Ambion) treatment for 30 min. The one-tenth of the produced cDNA was amplified by PCR using Taq DNA polymerase (Invitrogen) and two reporter sequence-specific primers. The PCR products were fluorescently labeled by primer extension with 6-arboxyfluorescein (6-FAM) 5'-labeled reporter sequence-specific primer (2 min at 95 C, 20 s at 68 C and 10 min at 72 C) and these products were digested with 5U of HpaI (New England Biolabs) for 2h at 37 C. The fragments were purified using Qiaquick PCR columns (Qiagen), analyzed on an ABI 3130xL genetic analyzer (Applied Biosystems) with peak positions identified by using a set of X-rhodamine (ROX)-labeled MapMarker1000 molecular weight standards (BioVentures). The raw capillary electrophoresis data was processed using Attagraph software (Attagene).

Question: Which outcome does the source give for `CCc1ccc(C(c2ccc(CC)cc2)C(Cl)Cl)cc1` here?
Answer: Its outcome is “inactive”.

Question: For `OCC(F)(F)C(F)(F)C(F)(F)F`, which outcome is on record?
Answer: The outcome was “inactive”.

Question: For `FC(F)(F)C(F)(F)C(F)(F)C(F)(F)C(F)(F)C(F)(F)C(F)(F)Br`, which outcome is on record?
Answer: The outcome was “inactive”.

Question: For `FC(F)(F)C(F)(F)C(F)(F)C(F)(F)C(F)(F)C(F)(F)C(F)(F)C(F)(F)CCS`, which outcome is on record?
Answer: The outcome was “inactive”.

Question: With `OCC(F)(F)C(F)(F)C(F)(F)C(F)(F)C(F)(F)C(F)(F)F` as the compound, how does the outcome read?
Answer: The outcome was “inactive”.

Question: For `O=C(C=Cc1ccccc1)OCC=Cc1ccccc1`, which outcome is on record?
Answer: Its outcome is “inactive”.

Question: For `CCC(=O)OCCc1ccccc1`, which outcome is on record?
Answer: Its outcome is “inactive”.

Question: With `CC(CCl)OP(=O)(OC(C)CCl)OC(C)CCl` (stereo not given) as the compound, how does the outcome read?
Answer: Its outcome is “inactive”.

Question: With `C=C(C)C(=O)OCC(F)(F)C(F)(F)C(F)(F)F` as the compound, how does the outcome read?
Answer: Its outcome is “inactive”.

Question: Which outcome does the source give for `C(=C(c1ccccc1)c1ccccc1)c1ccccc1` here?
Answer: Its outcome is “inactive”.

Question: Which outcome does the source give for `C=CC(=O)OCC(F)(F)C(F)(F)C(F)(F)C(F)(F)COC(=O)C=C` here?
Answer: The outcome was “inactive”.

Question: Which outcome does the source give for `CC/C=C\CCOC(=O)c1ccccc1` here?
Answer: The outcome was “inactive”.

Question: With `COC(OC(C)=O)c1ccccc1` (stereo not given) as the compound, how does the outcome read?
Answer: The outcome was “inactive”.

Question: For `FC(F)(F)C(F)(F)C(F)(F)C(F)(F)C(F)(F)C(F)(F)C(F)(F)I`, which outcome is on record?
Answer: The outcome was “inactive”.

Question: For `O=C(O)C(F)(F)C(F)(F)C(F)(F)C(F)(F)C(F)(F)C(F)(F)C(F)(F)C(F)(F)Cl`, which outcome is on record?
Answer: The outcome was “inactive”.

Question: For `O=S(=O)(OCC(F)F)C(F)(F)F`, which outcome is on record?
Answer: Its outcome is “inactive”.

Question: With `CCCCCCCCC(F)(F)C(F)(F)C(F)(F)C(F)(F)C(F)(F)C(F)(F)F` as the compound, how does the outcome read?
Answer: Its outcome is “inactive”.

Question: With `OCCCC(F)(F)C(F)(F)C(F)(F)F` as the compound, how does the outcome read?
Answer: The outcome was “inactive”.

Question: For `c1ccc(-c2ccccc2-c2ccccc2)cc1`, which outcome is on record?
Answer: The outcome was “inactive”.

Question: With `FC(F)(F)C(F)(F)C(F)(F)C(F)(F)CCI` as the compound, how does the outcome read?
Answer: Its outcome is “inactive”.

Question: Which outcome does the source give for `FC(F)(F)C(F)(F)C(F)(F)N(C(F)(F)C(F)(F)C(F)(F)F)C(F)(F)C(F)(F)C(F)(F)F` here?
Answer: Its outcome is “inactive”.

Question: For `OCC(F)(F)C(F)(F)C(F)(F)C(F)F`, which outcome is on record?
Answer: Its outcome is “inactive”.

Question: Which outcome does the source give for `Cc1cc(C)cc(O)c1` here?
Answer: Its outcome is “inactive”.

Question: Which outcome does the source give for `O=C(O)C(F)(OC(F)(F)C(F)(OC(F)(F)C(F)(F)C(F)(F)F)C(F)(F)F)C(F)(F)F` (stereo not given) here?
Answer: The outcome was “inactive”.

Question: Which outcome does the source give for `O=C(OCCOCCOCCOC(=O)c1ccccc1)c1ccccc1` here?
Answer: Its outcome is “inactive”.

Question: With `CCN(CC)c1ccc2c(C)cc(=O)oc2c1` as the compound, how does the outcome read?
Answer: Its outcome is “inactive”.

Question: With `O=C(O)C(F)(F)C(F)(F)C(F)(F)F` as the compound, how does the outcome read?
Answer: The outcome was “inactive”.

Question: Which outcome does the source give for `CCCCC(CC)COP(=O)(O)OCC(CC)CCCC` (stereo not given) here?
Answer: Its outcome is “inactive”.

Question: Which outcome does the source give for `CNC(=S)NC` here?
Answer: Its outcome is “inactive”.

Question: With `O=C(O)C(F)(F)C(F)(F)C(F)(F)C(F)(F)C(F)(F)C(F)(F)C(F)(F)C(F)(F)C(F)(F)C(F)(F)C(F)(F)C(F)(F)F` as the compound, how does the outcome read?
Answer: Its outcome is “inactive”.

Question: Which outcome does the source give for `O=C(O)C(F)(F)C(F)(F)C(F)(F)C(F)(F)F` here?
Answer: Its outcome is “inactive”.

Question: With `CCCCNc1ccccc1` as the compound, how does the outcome read?
Answer: The outcome was “inactive”.

Question: Which outcome does the source give for `FC1CC(F)(F)C(F)(F)C1(F)F` (stereo not given) here?
Answer: The outcome was “inactive”.

Question: For `CC(C)=CCCC(C)CCOC(=O)C(C)C` (stereo not given), which outcome is on record?
Answer: Its outcome is “inactive”.

Question: Which outcome does the source give for `[Co]` here?
Answer: Its outcome is “inactive”.

Question: Which outcome does the source give for `O=P(O)(O)OCCC(F)(F)C(F)(F)C(F)(F)C(F)(F)C(F)(F)C(F)(F)F` here?
Answer: Its outcome is “inactive”.

Question: With `CC(C)(C)C(=O)CC(=O)C(F)(F)C(F)(F)C(F)(F)F` as the compound, how does the outcome read?
Answer: The outcome was “inactive”.

Question: Which outcome does the source give for `CCCCCC=O` here?
Answer: Its outcome is “inactive”.

Question: Which outcome does the source give for `COC(=O)CCC(F)(F)C(F)(F)C(F)(F)C(F)(F)F` here?
Answer: Its outcome is “inactive”.

Question: With `FC(F)(F)C(F)(F)C(F)(F)CI` as the compound, how does the outcome read?
Answer: Its outcome is “inactive”.
